From PubChem
Pf Dd2 growth: blocks in vitro growth of P. falciparum Dd2; Potency, µM (doses to about 28.9 µM), inactives show at the highest dose activity, negative = inhibition, actives largely listed as inhibitors; actives 4.3% (n = 120,000); P. falciparum Dd2 growth, SYBR Green, 72 h; active = well fitted inhibition curve with a large enough effect;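 note: plate controls were DMSO vehicle for no effect and reference drug for full effect; nearly all actives have a fitted effect of over 65% in size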
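Infected erythrocytes (Dd2, 0.3% parasitemia, 2.5% hematocrit final) are added to compound in RPMI-1640/Albumax II medium, grown 72 h at 37C in low oxygen, then lysed with saponin/Triton-X containing SYBR Green and read by fluorescence.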
The depositor's hits bear a star; i = inactive; [ ] = another dose, or the depositor's remark. This excerpt belongs to a sample that is enriched for hits. Potency is the fitted concentration of half-maximal effect.

SMILES	Pf Dd2 growth
COc1cc2c(cc1OC)C(COc1cccc(C(F)(F)F)c1)N(C(=O)c1ccc(S(=O)(=O)N3CCCC3)cc1)CC2 (configuration not stated)	7.9µM*
CCOC(=O)c1c(C)[nH]c(C)c1S(=O)(=O)N1CCC(C(=O)N2CCN(c3ccccc3F)CC2)CC1	i
CC(=O)N1CCN(CC[C@H]2CN(C(=O)c3ccc(C(F)(F)F)cc3)CC[C@H]2CC(=O)O)CC1	11%
COc1ccccc1N1CCN(C(CNC(=O)C(=O)NCc2cccnc2)c2cccnc2)CC1 (configuration not stated)	-4%
CC(=O)N(C[C@H]1O[C@@H](CC(=O)NC(C)C)[C@H](O)[C@@H]1O)C[C@H]1O[C@@H](CC(=O)NC(C)C)[C@H](O)[C@@H]1O	21%
COc1ccc2cc(C(=O)N3CCC4(CC3)CC(c3nc(C)no3)N(C)C4)[nH]c2c1 (configuration not stated)	i
O=C(CCC[C@@H]1[C@H]2CCCN3CCC[C@@H](CN1C(=O)c1ccccc1F)[C@@H]23)N1CCOCC1	-10%
FC(F)(F)c1ccc2c(c1)nc1n2[C@@H](CNCc2cccnc2)COC1	i
COc1cccc(F)c1-c1ccc(COc2ccc3c(cnn3CCC(=O)O)c2)cc1	-20%[44.1 µM]
COc1cc2c(cc1OC)C(CNC(=O)c1cccs1)N(C(=O)Nc1ccccc1F)CC2 (configuration not stated)	i
COc1ccc(-c2nc3cc(C)ccn3c2NC(=O)c2ccc(F)cc2)cc1	21%
COc1cc(OC)c(C2C=C(c3ccc(C)cc3)Nc3c(C(=O)Nc4ccccc4)cnn32)cc1OC (configuration not stated)	10µM*
COCCC(=O)N1CCC2(CC1)NCCc1c2[nH]c2ccc(OC)cc12	-19%
Cc1ccc(C)c(NC(=O)Cn2c(C)cc3nc4n(c(=O)c32)CCCC4)c1	i
O=C(Cc1ccc(N(Cc2ccc(F)cc2)C(=O)c2ccco2)cc1)NCCc1ccccc1	-3%
COc1ccc(-c2ccnc(N[C@H]3CO[C@H]4[C@@H]3OC[C@H]4OC(=O)Nc3cccc(OC)c3)n2)cc1	-8%
CCNC(=O)[C@@H]1C[C@@H](O)CN1C1CCN(C(=O)c2cccc(OC)c2)CC1	-11%
Cc1cc(=O)n(CC(=O)Nc2ccc(Br)cc2)c(N2CCC(C)CC2)n1	-24%
CN(C)c1ccc(NC(=O)CCn2ccn3nc4c(c3c2=O)CCCC4)cc1	4µM*
CCC1=C(c2ccc(C)cc2)S(=O)(=O)N=C1N1CCC(C(=O)NCCc2cccc(OC)c2)CC1	7.9µM*
CCOCCCNC(=O)CN1CCCc2nc(C3CC3)ncc2C1=O	5%
O=C(Nc1ccccc1)c1cnc2n1CCN(Cc1cccc(O)c1)CC2	-19%[44.1 µM]
COc1cccc(CN2CCCCCNC(=O)CC2c2ccccc2)c1OC (configuration not stated)	11µM*
COc1cccc(N2C(=O)NC(=NC3CCCCC3)C23CCN(Cc2cccnc2)C3)c1 (configuration not stated)	-24%
CC(C)c1cc(C(=O)N[C@@H]2COCC[C@@H]2OCc2ccccn2)nc(N)n1	-2%
SMILES	Pf Dd2 growth
CC(C)(C)OC(=O)N1CCC(c2c(C(=O)N3CCN(c4ccc(Cl)cc4)CC3)cnn2-c2ccc(F)cc2F)CC1	11µM*
Cc1ccc(CNC(=O)c2c(Nc3ccccc3C)sc(C(=O)c3ccc(F)cc3)c2N)cc1	-17%
COc1cc2ncnc(N3CC4CCC(C3)N4CC(F)(F)F)c2cc1OC	-24%
CC(C)c1noc(CCNC(=O)[C@H]2CNC[C@H](C(=O)N3CCOCC3)C2)n1	2%
CNC(=O)[C@@H]1C[C@@H](n2cc(CNC(=O)Nc3cc(F)ccc3F)nn2)CN1	-3%
Cc1noc(C)c1C(=O)N1Cc2ccccc2CC2(CCN(C)C2)C1 (configuration not stated)	10µM*
CCc1noc([C@@H]2CC(F)(F)CN2C(=O)CCn2ccnc2)n1	4%
CC(C)c1ccc(CC(=O)N2CCCc3ncc(C(=O)Nc4ccn(C)n4)cc32)cc1	-12%[44.1 µM]
CN1CCC(CN2CCC3(CC2)COCCN3C(=O)c2ccccc2)CC1	i
CCc1cccc(CC)c1NC(=O)c1ccc2c(c1)CCN2S(=O)(=O)c1ccccc1	7%
CC(C)(C)c1ccc(C(=O)Nc2ccc(NC(=O)c3ccc(Cl)c(Cl)c3)cc2)cc1	11%
O=C(C1CC1)N1CCC(c2noc(-c3cnccn3)n2)C1 (configuration not stated)	i[5.79 µM]
Cc1nnc2n1CCC(NC(=O)CCc1c[nH]c3ccccc13)CC2 (configuration not stated)	36%
O=S(=O)(c1ccc(C(F)(F)F)cc1)N1CC(c2nc(-c3ccncc3)no2)C1	-7%
CC(C)C[C@@H]1N[C@H](C(=O)NCCN(C)C)Cc2cn(Cc3ccncc3)c3cccc1c23	13µM*
CN(C)C(=O)c1c[nH]c2cccnc12	14%[44.1 µM]
C=CCNC(=O)C1CCN(C(=O)N2CC3CC(C2)[C@H]2CCCC(=O)N2C3)CC1 (some centres not stated)	-5%
COc1ccc(N2CCN(C3CCCN(C(=O)C(C)(C)N)C3)CC2)cc1 (configuration not stated)	4%
O=C1N[C@H](CCC(=O)N2CCC(c3nnc4ccccn34)CC2)C(=O)Nc2ccccc21	-14%
